# Source: PubChem BioAssay
# Most compounds without a hit are left out; they make up all but 11% or so of the library.
# L3MBTL1 block = inhibitors of human L3MBTL1; AlphaScreen L3MBTL1–H3K9me1 peptide binding; AID 485360; Q9Y468; actives 0.66% (n = 230,000); Potency, µM (highest dose often 57.1 µM), inactives show at the top dose activity, negative = inhibition, most hits filed as inhibitors; note: % is set by controls: 0 for no effect and ±100 for the full control effect; nearly all actives have a fitted effect of over 60% in size
#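 AlphaScreen proximity signal between nickel-chelate acceptor and streptavidin donor beads (final 10 ug/mL) reports binding of 50 nM L3MBTL1 to 75 nM biotin-H3 K9me1 peptide; complex incubated with compounds 30 min at room temperature; cefsulodin titration as control.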
# HP1b binding inh = blocks HP1-beta chromodomain binding to methylated histone tails; AlphaScreen HP1-beta / biotin-H3K9me3 peptide binding; Potency, µM (titrated, usually from 114 µM), for the others: top-dose activity change, negative = inhibition, usual class: inhibitors; actives 0.56% (n = 390,000); note: nearly all actives have a fitted effect of over 70% in size
# Target sequence (P83916 whole entry, looked up): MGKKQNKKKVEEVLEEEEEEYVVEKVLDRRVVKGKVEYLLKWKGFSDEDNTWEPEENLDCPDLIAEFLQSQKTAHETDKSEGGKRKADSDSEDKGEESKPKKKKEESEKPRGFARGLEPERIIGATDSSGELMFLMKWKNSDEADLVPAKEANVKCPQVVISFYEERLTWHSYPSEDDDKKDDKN
#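 AlphaScreen: HP1-beta (50 nM) preformed 30 min with biotin-H3(1-18)K9me3 peptide (50 nM) in PBS pH 7.4, 0.01% Tween-20. Compound added for 30 min at RT, then streptavidin donor/nickel chelate acceptor beads (10 ug/mL) for 30 min.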
# BAZ2B block = BAZ2B (human) inhibition. actives 4.4% (n = 360,000). Potency, µM (titrated, usually from 114 µM), inactives show at the top dose activity change, negative = inhibition, hits mostly inhibitors. AlphaScreen BAZ2B-H3K14Ac peptide displacement. Q9UIF8. AID 504333; note: % is set by controls: 0 for no effect and ±100 for the full control effect; nearly all actives have a fitted effect of over 60% in size
#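 AlphaScreen luminescence quantifies BAZ2B engagement of H3K14Ac peptide; the protein and biotinylated peptide are both at 50 nM final, buffer PBS pH 7.4 with 0.01% Tween-20, all steps at room temperature.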
# G9a inh = inhibitors of human histone lysine methyltransferase G9a; actives 8.8% (n = 350,000); Potency, µM (titrated, usually from 102 µM), inactives show at the top dose activity, negative = inhibition, most hits filed as inhibitors; G9a H3K9 monomethylation, AlphaScreen, 2 h; note: % is set by controls: 0 for no effect and ±100 for the full control effect; nearly all actives have a fitted effect of over 75% in size
# Target sequence (Q96KQ7 913-1193 limits assumed): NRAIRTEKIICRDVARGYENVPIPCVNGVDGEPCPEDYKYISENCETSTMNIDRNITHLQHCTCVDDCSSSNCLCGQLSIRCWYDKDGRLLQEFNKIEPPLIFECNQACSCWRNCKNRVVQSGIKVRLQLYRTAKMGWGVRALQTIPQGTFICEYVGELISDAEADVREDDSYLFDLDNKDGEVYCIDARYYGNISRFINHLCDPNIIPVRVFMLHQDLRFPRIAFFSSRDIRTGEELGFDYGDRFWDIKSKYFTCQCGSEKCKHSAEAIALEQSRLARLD
#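 Compounds were preincubated with 20 nM G9a for 15 min, after which biotinylated H3K9 peptide (500 nM) and SAM (20 uM) started a 2 h room-temperature reaction. Monomethylated product was quantified by antibody-based AlphaScreen chemiluminescence.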
# JMJD2A Tudor = inhibitors of human JMJD2A Tudor domain; O75164; AlphaScreen JMJD2A-Tudor / H3K4me3 peptide binding; Potency, µM (doses to about 114 µM), for inactives: at the top dose activity change, negative = inhibition, actives largely listed as inhibitors; actives 4.4% (n = 390,000); AID 504339; note: % is set by controls: 0 for no effect and ±100 for the full control effect; nearly all actives have a fitted effect of over 50% in size
# * = called active by the depositor; u = inconclusive; x = not tested or not shown; ! = not active in a repeat; [ ] = another dose, or the depositor's remark. Calls come from the whole dose curve; as a rule, active = well fitted inhibition curve with a large enough effect; inconclusive = small, poorly fitted or top-dose-only effect; inactive = no such curve, though single readings can be large or run the other way. Potency is the fitted concentration of half-maximal effect.
SMILES,L3MBTL1 block,HP1b binding inh,BAZ2B block,G9a inh,JMJD2A Tudor
Cc1cc(OC(C)C(=O)NCCCN2CCOCC2)c2c(C)cc(=O)oc2c1 (centres undefined),x,79.4µM*,-0.4%,17.0%[0.0925 µM],-5.8%
CC(C)(C)c1ccc(C(=O)NCCOc2ccccc2)cc1,-4.3%,24.3%,u,x,-13.7%
c1ccc(CCSc2nccn2-c2ccccc2)cc1,u,u,39.8µM*,44.7µM*,u
CCn1c2ccccc2c2cc(NC(=O)CSc3nnc(-c4ccc(OC)c(OC)c4)n3N)ccc21,-1.3%,13.3%,-23.8%,-0.3%[12.7 µM],22.1%
CCCCCCCCCC(=O)OCC(CO)OC(=O)CCCCCCCCC (centres undefined),x,x,x,7.6%[59 µM],x
COc1ccc(-c2nc(SCC(=O)Nc3ccc4c(c3)OCCO4)c(-c3ccccc3)[nH]2)cc1,x,18.2%,-1.7%,-11.7%[59 µM],-23.6%
COC(=O)c1ccc(NC(=O)CCS(=O)(=O)c2ccc(Br)cc2)cc1,x,-21.2%,56.2µM*!,56.2µM*!,-27.9%
COc1ccc(NC(=O)CSc2nccn2Cc2ccco2)cc1OC,x,45.0%,-28.9%,-3.1%[59 µM],4.6%
COc1ncc2nc(-c3ccc(F)cc3)c(=O)n(Cc3cccs3)c2n1,x,x,x,7.8%[0.501 µM],x
COc1cccc(CCNC(=O)c2cnc3sc(N4CCOCC4)nn3c2=O)c1,x,66.1%,0.5%,17.8%[59 µM],2.5%
O=C(NNC(=S)NC(=O)c1cccnc1)c1ccc(Cl)cc1,u,-17.4%,9.2%[57.1 µM],22.4µM*,u
O=C(Cn1ncc2c3ccccc3n(Cc3cccc(Cl)c3)c2c1=O)Nc1ccc(F)cc1F,x,6.5%,u,-36.9%[59 µM],u
CN(C)c1ccc(CNC(=O)c2cnc3sc(N4CCOCC4)nn3c2=O)cc1,x,0.6%,u,7.8%[59 µM],u
Cc1ccc(Sc2ccc(CN3CCCCC3)cc2[N+](=O)[O-])cc1,u,u,u,17.8µM*,35.5µM*
Cc1ccc(C(C)C)c(OCC(=O)Nc2ccc(S(=O)(=O)Nc3onc(C)c3C)cc2)c1,x,0.4%,56.2µM*,-15.3%[59 µM],-27.8%
Cc1ccc(NC(=O)Cn2c(=O)c(CNc3ccccc3)cc3cc4c(cc32)OCCO4)cc1,x,21.6%,1.1%,-11.4%[59 µM],-15.7%
O=C(Nc1nnc(SCC(=O)N2CCCC2)s1)C1CC(=O)N(c2ccc(F)cc2)C1 (centres undefined),x,39.2%,-16.8%,20µM*,-17.4%
CCOc1cc(/C=C2/C(=O)NN(c3cccc(Cl)c3)C2=O)ccc1O,-7.6%,-18.0%,35.5µM*,31.6µM*,u
COc1ccc2[nH]cc(CCNc3nc(-c4cccnc4)nc4ccccc34)c2c1,x,x,x,-2.7%[0.501 µM],x
C=C(C)C(=O)Nc1cccc(C2=NOC3(C2)C[C@@H](C(N)=O)N(C(=O)C(=C)C)C3)c1 (some centres undefined),x,8.91µM*,5.01µM*,u,7.94µM*
CCCCN(CCCC)CCNC(=O)c1cc(=O)[nH]c2ccc(S(=O)(=O)N3CCCCCC3)cc12,x,28.3%,-5.2%,2.7%[59 µM],-13.1%
Cn1c2ccccc2c2cnn(CC(=O)Nc3ccccc3F)c(=O)c21,x,20.7%,u,u,-16.6%
O=C(Cc1ccc(S(=O)(=O)N2CCOCC2)s1)Nc1ccc(N2CCOCC2)cc1,-4.2%,-6.7%,x,u,-27.0%[57.1 µM]
Cc1cc(NC(=O)C2CCN(S(=O)(=O)c3cccc4nsnc34)CC2)ccc1Br,x,26.6%,x,-9.4%[59 µM],-8.7%
COc1ccc(N2CCN(C(=O)c3cc(-c4ccc(C)c(F)c4)on3)CC2)cc1,x,21.3%,7.7%,17.4%[59 µM],-19.5%
SMILES,L3MBTL1 block,HP1b binding inh,BAZ2B block,G9a inh,JMJD2A Tudor
CCCN(Cc1cccs1)C(=O)Nc1cc(Cl)ccc1C,x,62.8%,0.1%,-11.1%[59 µM],-0.7%
O=C(Nc1nnc(C2=COCCO2)o1)c1ccc(F)cc1,x,39.6%,22.4µM*,x,56.2µM*
CCc1ccccc1NC(=O)CN(C)C(=O)CSc1nnc(Nc2cccc(C)c2C)s1,-7.6%,19.2%,-10.2%,15.8µM*,-19.5%
c1ccc(CCNCCOc2ccccc2)cc1,-4.5%,-20.9%,u,10µM*,2.82µM*
COc1cccc(C(=O)NCCCNC(=O)c2ccco2)c1,x,31.0%,7.5%,20.6%,-4.1%
Cc1ccccc1NC(=O)c1nn(C)c(C(=O)Nc2ccccc2C)c1[N+](=O)[O-],6.4%,25.1%,-4.1%,6.4%,-18.2%
O=c1cc(-c2ccc(O)cc2)oc2cc(O)c([C@@H]3O[C@H](CO)[C@@H](O)[C@H](O)[C@H]3O)c(O)c12,-0.3%,34.5%,x,x,-23.1%
Cc1cccc(NC(=O)Cn2c(=O)n(Cc3ccc4c(c3)OCO4)c(=O)c3ccccc32)c1,x,15.6%,2.9%,-1.2%[59 µM],-7.5%
Cc1ccccc1NC(=O)CN1C(=O)S/C(=C\c2ccc(-c3cc(C(=O)O)ccc3C)o2)C1=O,u,39.8µM*,14.1µM*,5.01µM*,22.4µM*
CCOC(=O)c1cnc2ccc(OCC)cc2c1N1CCN(c2ccccc2OC)CC1,x,22.1%,u,-21.4%,-32.3%[57.1 µM]
Cc1ccccc1NC(=O)/C(=C/c1ccco1)c1ccccc1,x,7.5%,u,31.6µM*,-17.3%[57.1 µM]
CCc1cccc(NC(=O)Nc2csc3c2CCCC3)c1,x,70.7%,16.6%,32.5%[59 µM],-18.9%
N#CC1=C(S)N(c2ccc(F)cc2)C(c2ccco2)NC1=O (centres undefined),6.3%,-6.9%,-27.0%,8.91µM*,-20.4%
COc1cccc(C(=O)/C=C/Nc2cccc(O)c2)c1,x,10.3%,-33.4%,14.1µM*,-31.7%
S=c1[nH]nc(CSc2nc3ccccc3s2)o1,2.1%,2.7%,u,1.58µM*,44.7µM*
CN1c2ccccc2C(C)(C)C12C=Nc1c(cc(N3CCOCC3)c3ccccc13)O2 (centres undefined),-2.3%,-14.8%,u,44.7µM*,u
O=C(Cn1nc(CNc2ccc(Cl)cc2)[n+]2c1CCCCC2)c1ccc(Br)cc1,3.3%,-10.5%,u,u,-33.6%
O=C(O)CCN1C(=O)C2C3CC(C2C1=O)C1C(c2ccccc2)c2sc(=O)n(-c4ccccc4)c2SC31 (centres undefined),x,-11.1%,u,44.7µM*,-7.9%
COc1ccc(C)cc1Nc1n[n+](-c2ccccc2)c(-c2ccc(OC)c(OC)c2OC)s1,-5.0%,-2.8%,u,x,u
O=C(OCc1cc2ccccc2[nH]c1=O)c1cccs1,6.9%,37.4%,7.8%,20µM*,-2.9%
O=C(COC(=O)c1ccc2ccccc2n1)Nc1ncc(C(F)(F)F)cc1Cl,x,30.0%,-0.5%,44.7µM*,-10.4%
COc1cc(/C=C/C(=O)Nc2ccc(S(=O)(=O)Nc3ncccn3)cc2)ccc1OCC#N,x,45.0%,x,x,-5.5%
COc1cccc2cc(C(=O)C3=C(O)C(=O)N(CCN4CCOCC4)C3c3ccc(C(C)(C)C)cc3)oc12 (centres undefined),x,-10.0%,-28.8%,31.6µM*,56.2µM*
C=CCNC(=S)Nc1cc(C)ccn1,x,30.3%,-0.9%,1.58µM*,-8.8%
O=C(CSc1nnc(-c2ccc(O)cc2)o1)NNC(=O)c1ccncc1,x,8.5%,u,17.8µM*,u
